In PubChem BioAssay (Tox21):
Several values for one entry are separate records, joined by “and”; a condition that tells them apart may be missing. Identical values can stand only once. Inconclusive results are not listed. Activity calls are given as the source filed them. Unless noted, calls follow the shape of the dose curve; as a rule, active = well fitted curve in the direction sought with a large enough effect in the repeat runs; inconclusive = weak or mixed curves; inactive = no such curve, though single readings can be large; an effect the other way counts as inactive or inconclusive.

Key:
[1] = qHTS assay for small molecule agonists of the p53 signaling pathway (AID 651631; calls by dose curve; also: nearly all actives have a fitted effect of over 15% in size)
Method in brief: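 Read-out is beta-lactamase FRET fluorescence measured 2 h after substrate addition at room temperature, in HCT-116 cells with a p53 response element-driven reporter exposed to compounds for 16 h at 37 °C.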

[2] = qHTS assay for small molecules that induce genotoxicity in human embryonic kidney cells expressing luciferase-tagged ATAD5 (AID 651632); also: nearly all actives have a fitted effect of over 15% in size
Method in brief: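 Genotoxicity read-out via ATAD5-luciferase: HEK293T cells, 16 hr compound incubation at 37C, Amplite detection.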

[3] = qHTS assay for small molecules that induce genotoxicity in human embryonic kidney cells expressing luciferase-tagged ATAD5 - cell viability (AID 651634; calls by dose curve; also: nearly all actives have a fitted effect of over 25% in size)
Method in brief: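 Live-cell protease activity (CellTiter-Fluor, fluorescence) indicates viability. HEK293T cells with luciferase-tagged ATAD5; 15.5 hr compound treatment at 37C.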

[4] = qHTS assay for small molecule disruptors of the mitochondrial membrane potential - cell viability (AID 720634; calls by dose curve;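 also: human HepG2 liver cancer cells; series mostly up to about 83 µM; nearly all actives have a fitted effect of over 20% in size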)
Method in brief: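 Human hepatoma HepG2 cells were treated for 1 hr with test chemicals, then given m-MPI dye and CellTiter-Glo. Cell viability reflects luminescence proportional to cellular ATP.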

[5] = qHTS assay to test for compound auto fluorescence at 535 nm (green) in HepG2 cells (AID 720675)
[6] = qHTS assay to test for compound auto fluorescence at 460 nm (blue) in HEK293 cells (AID 720678)
Method in brief: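 Blue-channel (Ex/Em 405/460 nm) intensity measured in HEK293 cultures after overnight compound exposure at 37C; signal expressed relative to triamterene. Cells plated 2,000 per well in 10% dialyzed FBS medium and allowed 4-5 hr to attach.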

[7] = qHTS assay to test for compound auto fluorescence at 590 nm (red) in HEK293 cells (AID 720679)
Method in brief: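 Red-channel autofluorescence (Ex/Em 540/590 nm; Rose Bengal sodium reference) was measured after overnight 37C, 5% CO2 exposure of attached HEK293 cells, 2,000 per well in medium with 10% dialyzed FBS.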

[8] = qHTS assay to test for compound auto fluorescence at 535 nm (green) in HEK293 cells (AID 720680)
[9] = qHTS assay to test for compound auto fluorescence at 460 nm (blue) in HEK293 cell free culture (AID 720681)
Method in brief: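 Compounds were added to cell-free DMEM with 10% FBS and fluorescence read directly. The blue channel used 405 nm excitation and 460 nm emission, with triamterene as the reference fluorophore.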

[10] = qHTS assay to test for compound auto fluorescence at 535 nm (green) in HEK293 cell free culture (AID 720682)
Method in brief: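 Fluorescein serves as the green reference fluorophore; each compound's intrinsic emission at 535 nm (excitation 485 nm) is reported as an equivalent amount of that dye, measured in serum-containing DMEM without cells.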

[11] = qHTS assay to test for compound auto fluorescence at 590 nm (red) in HEK293 cell free culture (AID 720683)
Method in brief: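 Cell-free wells of DMEM with 10% FBS received compound, and intrinsic fluorescence was read at excitation/emission 540/590 nm. Values expressed as equivalence to Rose Bengal sodium.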

[12] = qHTS assay to test for compound auto fluorescence at 590 nm (red) in HepG2 cell free culture (AID 720684)
Method in brief: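 Compounds are added to culture medium (MEM, 10% FBS) lacking cells, then fluorescence is read at excitation 540 nm, emission 590 nm, with Rose Bengal sodium as the equivalency standard.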

[13] = qHTS assay to test for compound auto fluorescence at 460 nm (blue) in HepG2 cell free culture (AID 720685)
Method in brief: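 Compound (23 nL) or DMSO pinned into cell-free MEM with 10% FBS; blue fluorescence read at 405/460 nm excitation/emission, expressed as auto-fluorescence equivalency to triamterene.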

[14] = qHTS assay to test for compound auto fluorescence at 535 nm (green) in HepG2 cell free culture (AID 720686)
[15] = qHTS assay to test for compound auto fluorescence at 460 nm (blue) in HepG2 cells (AID 720687)
Method in brief: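 HepG2 cells in MEM with 10% FBS, attached overnight at 37 C, were exposed to compound or DMSO for 1 hr at 37 C, 5% CO2. Blue fluorescence was read at 405/460 nm, with triamterene as reference fluorophore.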

[16] = target: Glucocorticoid receptor (Homo sapiens) (UniProt P04150); assay: qHTS assay to identify small molecule agonists of the glucocorticoid receptor (GR) signaling pathway (AID 720691; active = well fitted activation curve with a large enough effect in the signal ratio in the repeat runs, not every such curve was filed as active; the % refers to the signal ratio)
Chain of Glucocorticoid receptor (Homo sapiens) (P04150 whole entry, looked up): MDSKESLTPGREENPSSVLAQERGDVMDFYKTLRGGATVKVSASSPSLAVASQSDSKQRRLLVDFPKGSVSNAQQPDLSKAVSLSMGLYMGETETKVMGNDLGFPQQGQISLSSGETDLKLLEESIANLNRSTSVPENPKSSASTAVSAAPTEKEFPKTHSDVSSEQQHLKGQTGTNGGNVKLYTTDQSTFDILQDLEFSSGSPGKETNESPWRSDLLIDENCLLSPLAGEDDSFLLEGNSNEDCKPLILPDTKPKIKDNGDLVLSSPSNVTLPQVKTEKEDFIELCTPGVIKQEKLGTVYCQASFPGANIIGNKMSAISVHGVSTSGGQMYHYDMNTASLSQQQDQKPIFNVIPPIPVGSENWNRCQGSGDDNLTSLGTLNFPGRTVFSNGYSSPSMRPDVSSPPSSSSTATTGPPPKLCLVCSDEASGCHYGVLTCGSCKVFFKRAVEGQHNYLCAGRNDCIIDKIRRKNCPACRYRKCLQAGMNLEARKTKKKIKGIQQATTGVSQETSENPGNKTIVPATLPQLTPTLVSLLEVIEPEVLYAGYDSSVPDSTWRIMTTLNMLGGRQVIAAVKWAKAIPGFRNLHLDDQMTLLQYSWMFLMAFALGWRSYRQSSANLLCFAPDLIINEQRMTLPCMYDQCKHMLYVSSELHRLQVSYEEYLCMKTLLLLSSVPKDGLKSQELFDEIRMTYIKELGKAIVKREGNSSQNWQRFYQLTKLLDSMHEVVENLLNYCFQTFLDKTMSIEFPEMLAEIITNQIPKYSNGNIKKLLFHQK
Method in brief: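 Beta-lactamase reporter activity, read as fluorescence intensity, was measured in GR-bla HeLa cells exposed to compounds for 18 h at 37 C and then loaded with LiveBLAzer B/G FRET substrate for 2 h at room temperature.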

[17] = target: Glucocorticoid receptor (Homo sapiens) (UniProt P04150); assay: qHTS assay to identify small molecule antagonists of the glucocorticoid receptor (GR) signaling pathway (AID 720692; active = well fitted inhibition curve with a large enough effect in the signal ratio in the repeat runs, not every such curve was filed as active; the % refers to the signal ratio)
Method in brief: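 Fluorescence from cleaved LiveBLAzer B/G FRET substrate reports GRE-driven beta-lactamase in HeLa cells; compounds are tested against 5 nM dexamethasone (final) over 18 h at 37 C, substrate incubation 2 h at room temperature.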

[18] = qHTS assay for small molecule disruptors of the mitochondrial membrane potential (AID 720635); also: potency is read from the fitted curve at half-maximal effect
Method in brief: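 HepG2 cells exposed to compound 1 hr at 37C, then Mito-MPS dye 30 min. Ratio read of aggregate (540/590 nm) versus monomer (490/535 nm) fluorescence.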

[19] = qHTS assay to test for compound auto fluorescence at 590 nm (red) in HepG2 cells (AID 720674)
Method in brief: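 Seeding: 2,000 HepG2 cells/well, MEM/10% FBS, overnight 37 C. Dosing: compound vs DMSO. Incubation: 1 hr, 37 C, 5% CO2. Read: fluorescence 540 ex/590 em, Rose Bengal sodium as red reference.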

[20] = qHTS assay for small molecule agonists of the p53 signaling pathway - cell viability (AID 651633; calls by dose curve;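 also: p53RE-bla HCT reporter cells with a stable beta-lactamase p53 reporter; series mostly up to about 83 µM; nearly all actives have a fitted effect of over 30% in size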)
Method in brief: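 p53RE-bla cells were treated with compound for 16 hours at 37 C. Cytotoxicity was then measured as CellTiter-Glo luminescence after 30 min at room temperature.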
% is scaled to controls: 0 for no effect and ±100 for the full control effect.

O=C1C=CC(=O)O1
inactive: Potency [1] | Potency [2] | Potency [3] | Potency [4] | outcome [5] | outcome [6] | outcome [7] | outcome [8] | outcome [9] | outcome [10] | outcome [11] | outcome [12] | outcome [13] | outcome [14] | outcome [15] | Potency [16] | Potency [17]

C=CC(C)(O)CC/C=C(\C)CCC=C(C)C (stereo not given)
inactive: Potency [1] | Potency [2] | Potency [4] | outcome [19] | outcome [5] | outcome [6] | outcome [8] | outcome [9] | outcome [10] | outcome [11] | outcome [12] | outcome [14] | outcome [15] | Potency [16] | Potency [17]
active: Potency [18] 12.4 µM and 27.3 µM

FC(F)(F)C(Cl)(Cl)Cl
inactive: Potency [1] | Potency [20] | Potency [3] | Potency [4] | Potency [18] | outcome [19] | outcome [5] | outcome [6] | outcome [7] | outcome [8] | outcome [9] | outcome [10] | outcome [11] | outcome [12] | outcome [13] | outcome [14] | outcome [15]

CCc1cc(Cl)c(OC)c(C(=O)NC[C@@H]2CCCN2CC)c1O
inactive: Potency [1] | Potency [2] | Potency [20] | Potency [4] | outcome [5] | outcome [6] | outcome [7] | outcome [8] | outcome [9] | outcome [10] | outcome [11] | outcome [12] | outcome [13] | outcome [14] | outcome [15] | Potency [16] | Potency [17]

C=Cc1ccccc1
inactive: Potency [1] | Potency [2] | Potency [4] | Potency [18] | outcome [19] | outcome [6] | outcome [7] | outcome [8] | outcome [9] | outcome [10] | outcome [11] | outcome [12] | outcome [14] | outcome [15]

COc1ccccc1OCC(O)COC(N)=O (stereo not given)
inactive: Potency [1] | Potency [2] | Potency [3] | Potency [18] | fluorescence, relative to Rose Bengal [19] -0.267% [at 18.6 µM] | fluorescence, % of fluorescein control [5] 0.0143% [at 18.6 µM] | fluorescence, % of triamterene [6] 0.0837% [at 18.6 µM] | fluorescence, % of fluorescent control [7] 0.0645% [at 18.6 µM] | fluorescence, % of fluorescein [8] -0.023% [at 18.6 µM] | fluorescence, % of fluorescent control [9] 0.143% [at 18.6 µM] | activity change [10] 0.0183% [at 18.6 µM] | fluorescence, % of fluorescent control [11] -0.113% [at 18.6 µM] | fluorescence, % of Rose Bengal [12] 0.679% [at 18.6 µM] | fluorescence, % of fluorescent control [13] 0.0993% [at 18.6 µM] | fluorescence, % of fluorescein control [14] -0.0199% [at 18.6 µM] | fluorescence, % of fluorescent control [15] 0.0352% [at 18.6 µM] | Potency [16]

CO[C@@]1(NC(=O)CSCC#N)C(=O)N2C(C(=O)O)=C(CSc3nnnn3C)CS[C@@H]21
inactive: Potency [1] | Potency [2] | Potency [4] | Potency [18] | outcome [19] | outcome [5] | outcome [6] | outcome [7] | outcome [8] | outcome [9] | outcome [10] | outcome [11] | outcome [12] | outcome [13] | outcome [15] | Potency [16]

CCCCOc1cc(C(=O)NCCN(CC)CC)c2ccccc2n1
inactive: Potency [1] | Potency [2] | Potency [4] | fluorescence, % of fluorescein control [5] 0.0079% [at 18.6 µM] | fluorescence, % of triamterene [6] -0.0164% [at 18.6 µM] | fluorescence, % of fluorescent control [7] -0.209% [at 18.6 µM] | fluorescence, % of fluorescein [8] 0.0154% [at 18.6 µM] | fluorescence, % of fluorescent control [9] 0.0819% [at 18.6 µM] | activity change [10] -0.0175% [at 18.6 µM] | fluorescence, % of fluorescent control [11] -0.187% [at 18.6 µM] | fluorescence, % of Rose Bengal [12] 0.52% [at 18.6 µM] | fluorescence, % of fluorescent control [13] 0.0544% [at 18.6 µM] | Potency [16]

O=C(O[C@@H](C(=O)O)[C@@H](OC(=O)c1ccccc1)C(=O)O)c1ccccc1
inactive: Potency [1] | Potency [2] | Potency [3] | Potency [4] | Potency [18] | outcome [19] | outcome [5] | outcome [6] | outcome [7] | outcome [8] | outcome [9] | outcome [10] | outcome [12] | outcome [13] | outcome [14] | outcome [15] | Potency [16] | Potency [17]
